Data as given in PubChem BioAssay AID1159580 (chemical genetic matrix, 2015).
The whole screen tested about 5,500 compounds, of which about 2,000 (36%) were called active. About 18% were inconclusive and are not listed. No stated cut-off is given here; in the data, active means normalized growth mostly below about 0.91 (no sharp cut-off); inconclusive means no clear call, values can overlap the other calls; inactive means mostly above about 0.92. Some of the results follow.

Assay: chemical genetic growth profiling, strain panel (AID 1159580);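 further: tested at 20 µM; growth read once vehicle control cultures reached saturation at 30 °C; 1 = growth at the plate median or of vehicle wells; lower values mean less growth of the strain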
Details: growth OD

Measured: normalized growth

COc1c2ccoc2cc2oc(C)cc(=O)c12
active: S. cerevisiae deletion strains, locus YLR418C, strain cdc73, active compounds read low 0.835
inactive: S. cerevisiae deletion strains, locus YKL009W, strain mrt4, active compounds read low 0.965 | S. cerevisiae deletion strains, locus YKL068W, active compounds read low 0.982 | S. cerevisiae deletion strains, locus YKL085W, strain MDH1 (second series), active compounds read low 0.974 | S. cerevisiae deletion strains, locus YKL085W, strain MDH1, active compounds read low 0.974 | S. cerevisiae deletion strains, locus YKL160W, strain elf1, active compounds read low 0.993 | S. cerevisiae deletion strains, locus YKL190W, strain CNB1, active compounds read low 0.978 | S. cerevisiae deletion strains, locus YKR001C, strain vps1, active compounds read low 0.961 | S. cerevisiae deletion strains, locus YKR026C, strain gcn3, active compounds read low 0.982 | S. cerevisiae deletion strains, locus YKR091W, strain srl3, active compounds read low 0.998 | S. cerevisiae deletion strains, locus YLL001W, strain dnm1, active compounds read low 0.998 | S. cerevisiae deletion strains, locus YLL026W, active compounds read low 0.992 | S. cerevisiae deletion strains, locus YLL041C, strain sdh2, active compounds read low 1.01 | S. cerevisiae deletion strains, locus YLR027C, strain aat2, active compounds read low 0.997 | S. cerevisiae deletion strains, locus YLR039C, strain RIC1, active compounds read low 0.968 | S. cerevisiae deletion strains, locus YLR058C, strain SHM2, active compounds read low 0.936 | S. cerevisiae deletion strains, locus YLR102C, strain apc9, active compounds read low 0.992 | S. cerevisiae deletion strains, locus YLR113W, strain HOG1, active compounds read low 1.1 | S. cerevisiae deletion strains, locus YLR221C, strain rsa3, active compounds read low 0.987 | S. cerevisiae deletion strains, locus YLR258W, strain gsy2, active compounds read low 0.987 | S. cerevisiae deletion strains, locus YLR262C, strain YPT6 (second series), active compounds read low 1.03 | S. cerevisiae deletion strains, locus YLR262C, strain YPT6, active compounds read low 0.92 | S. cerevisiae deletion strains, locus YLR268W, strain sec22, active compounds read low 1.02 | S. cerevisiae deletion strains, locus YLR320W, strain mms22, active compounds read low 0.993 | S. cerevisiae deletion strains, locus YLR330W, strain CHS5, active compounds read low 0.986 | S. cerevisiae deletion strains, locus YLR342W, strain FKS1 (second series), active compounds read low 1.01 | S. cerevisiae deletion strains, locus YLR342W, strain FKS1, active compounds read low 0.984 | S. cerevisiae deletion strains, locus YLR357W, strain rsc2, active compounds read low 0.98 | S. cerevisiae deletion strains, locus YLR370C, strain arc18, active compounds read low 0.992 | S. cerevisiae deletion strains, locus YLR371W, strain rom2, active compounds read low 0.986 | S. cerevisiae deletion strains, locus YLR384C, strain iki3, active compounds read low 1 | S. cerevisiae deletion strains, locus YML016C, strain PPZ1, active compounds read low 0.977 | S. cerevisiae deletion strains, locus YML032C, strain rad52, active compounds read low 0.912 | S. cerevisiae deletion strains, locus YML120C, strain ndi1, active compounds read low 1.02 | S. cerevisiae deletion strains, locus YML124C, strain tub3, active compounds read low 0.99 | S. cerevisiae deletion strains, locus YMR058W, strain fet3, active compounds read low 1 | S. cerevisiae deletion strains, locus YMR078C, strain ctf18, active compounds read low 0.977 | S. cerevisiae deletion strains, locus YMR125W, strain sto1, active compounds read low 0.997 | S. cerevisiae deletion strains, locus YMR129W, active compounds read low 0.999 | S. cerevisiae deletion strains, locus YMR205C, strain PFK2, active compounds read low 1.01 | S. cerevisiae deletion strains, locus YMR223W, strain ubp8, active compounds read low 0.956 | S. cerevisiae deletion strains, locus YMR231W, strain pep5, active compounds read low 1.01 | S. cerevisiae deletion strains, locus YMR307W, strain GAS1, active compounds read low 0.961 | S. cerevisiae deletion strains, locus YNL067W, strain RPL9B, active compounds read low 0.96 | S. cerevisiae deletion strains, locus YNL071W, strain lat1, active compounds read low 0.993 | S. cerevisiae deletion strains, locus YNL128W, strain TEP1, active compounds read low 0.943 | S. cerevisiae deletion strains, locus YNL153C, strain GIM3, active compounds read low 0.93 | S. cerevisiae deletion strains, locus YNL183C, strain NPR1, active compounds read low 0.983 | S. cerevisiae deletion strains, locus YNL209W, strain ssb2, active compounds read low 0.983 | S. cerevisiae deletion strains, locus YNL233W, strain BNI4, active compounds read low 0.924 | S. cerevisiae deletion strains, locus YNL248C, strain rpa49, active compounds read low 1 | S. cerevisiae deletion strains, locus YNL250W, strain rad50, active compounds read low 0.987 | S. cerevisiae deletion strains, locus YNL271C, strain bni1, active compounds read low 0.986 | S. cerevisiae deletion strains, locus YNL298W, strain CLA4, active compounds read low 0.975 | S. cerevisiae deletion strains, locus YNL307C, strain MCK1, active compounds read low 0.991 | S. cerevisiae deletion strains, locus YNL322C, strain KRE1 (second series), active compounds read low 0.984 | S. cerevisiae deletion strains, locus YNL322C, strain KRE1, active compounds read low 0.976 | S. cerevisiae deletion strains, locus YNR049C, strain mso1, active compounds read low 0.993 | S. cerevisiae deletion strains, locus YNR052C, strain pop2, active compounds read low 0.977 | S. cerevisiae deletion strains, locus YOL006C, strain TOP1, active compounds read low 0.946 | S. cerevisiae deletion strains, locus YOL012C, strain htz1 1.83 | S. cerevisiae deletion strains, locus YOL147C, strain pex11, active compounds read low 0.984 | S. cerevisiae deletion strains, locus YOR001W, strain rrp6, active compounds read low 0.982 | S. cerevisiae deletion strains, locus YOR061W, strain CKA2, active compounds read low 0.959 | S. cerevisiae deletion strains, locus YOR069W, strain VPS5, active compounds read low 0.993 | S. cerevisiae deletion strains, locus YOR070C, strain gyp1, active compounds read low 0.984 | S. cerevisiae deletion strains, locus YOR080W, strain dia2, active compounds read low 1.02 | S. cerevisiae deletion strains, locus YOR083W, strain WHI5, active compounds read low 0.994 | S. cerevisiae deletion strains, locus YOR106W, strain vam3, active compounds read low 0.994 | S. cerevisiae deletion strains, locus YOR136W, strain idh2, active compounds read low 0.996 | S. cerevisiae deletion strains, locus YOR144C, strain elg1, active compounds read low 0.989 | S. cerevisiae deletion strains, locus YOR184W, strain ser1, active compounds read low 0.967 | S. cerevisiae deletion strains, locus YOR231W, strain MKK1, active compounds read low 1.07 | S. cerevisiae deletion strains, locus YOR265W, strain rbl2, active compounds read low 1 | S. cerevisiae deletion strains, locus YOR270C, strain vph1, active compounds read low 0.997 | S. cerevisiae deletion strains, locus YOR290C, strain snf2, active compounds read low 0.974 | S. cerevisiae deletion strains, locus YOR316C, strain cot1, active compounds read low 0.995 | S. cerevisiae deletion strains, locus YPL051W, strain arl3, active compounds read low 0.979 | S. cerevisiae deletion strains, locus YPL078C, strain atp4, active compounds read low 0.992 | S. cerevisiae deletion strains, locus YPL106C, strain sse1, active compounds read low 0.95 | S. cerevisiae deletion strains, locus YPL240C, strain hsp82, active compounds read low 0.99 | S. cerevisiae deletion strains, locus YPL241C, strain CIN2, active compounds read low 0.976 | S. cerevisiae deletion strains, locus YPL256C, strain CLN2, active compounds read low 1.05 | S. cerevisiae deletion strains, locus YPR119W, strain clb2, active compounds read low 0.986 | S. cerevisiae deletion strains, locus YPR141C, strain kar3, active compounds read low 0.984 | S. cerevisiae deletion strains, locus YPR163C, strain tif3, active compounds read low 0.978 | S. cerevisiae deletion strains, locus YPR167C, strain met16, active compounds read low 0.991 | S. cerevisiae deletion strains, strain wtn01, active compounds read low 1.03 | S. cerevisiae strains, strain wild type, active compounds read low 0.965
